Source: PubChem (National Center for Advancing Translational Sciences (NCATS))
CtBP-E1A blk: qHTS Assay for Inhibitors of the CtBP/E1A Interaction; AlphaScreen GST-E1A/His-CtBP binding, 1536-well; stronger effect = lower value; activity change, % (test concentration not listed); 340,000 compounds, 0.49% hits; AID 651724, 2012
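GST-E1A and His-tagged CtBP (125 nM each as 5X stock) were preincubated with pin-transferred compound for 2 h at 37 °C in the dark, then glutathione donor and nickel acceptor beads were added for 1 h before AlphaScreen reading.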
Eya2 inh: qHTS Assay for Inhibitors of the Phosphatase Activity of Eya2. Potency, µM (top dose mostly 76.9 µM), for inactives: top-dose activity, negative = inhibition, most hits filed as inhibitors. Protein phosphatase EYA2 (Homo sapiens), O00167. recombinant Eya2, OMFP fluorescence dephosphorylation (OMFP is methylfluorescein phosphate). 330,000 compounds, 0.006% hits; active = well fitted inhibition curve with a large enough effect; inconclusive = small, poorly fitted or top-dose-only effect, or effect the other way; note: potency is the fitted concentration of half-maximal effect
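Eya2 protein (added as 0.2 uM solution) was preincubated with compound for 10 min at ambient temperature in 50 mM HEPES pH 7.5, 50 mM NaCl, 5 uM MgCl2, 0.05% BSA, 1 mM DTT. OMFP (added at 50 uM) then reacted 10 min; fluorescence read at 485/525 nm.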
Six1-Eya2 blk: qHTS Assay for Inhibitors of the Six1/Eya2 Interaction. Homeobox protein SIX1 (Homo sapiens) + Protein phosphatase EYA2 (Homo sapiens), …. activity change, % (test concentration not listed). 360,000 compounds, 0.56% hits. AlphaScreen GST-Six1/His-Eya2 binding, biochemical; stronger effect = lower value. AID 651725, 2012
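Six1/Eya2 binding was read as AlphaScreen signal after compounds were pinned into GST-Six1 plus His-tagged Eya2 (5X stock 250/500 nM) in pH 8.0 Tris/NaCl/TCEP buffer, beads added, then incubated 1 h, 37 C, dark.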
CCT chaperon mod: High-Throughput Screening for Modulators of Cytosolic Chaperonin Activity | purified chaperonin ATPase assay, HTRF ADP detection, 30 min | 360,000 compounds, 0.3% hits | activity change, % (no concentration beside the values), hits read low; in the data active = activity change below about -30%
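Nucleotide hydrolysis assay: TRiC at 20–40 nM final (set by batch activity) with 10 uM ATP, 30 min at 37 °C, in presence of 76 uM compound. Detection by competitive ADP HTRF, 30 min ambient.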
PI4K2A block: qHTS for small molecular inhibitors of PI4K2A; activity change, negative = inhibition, % at 76.9 µM; Phosphatidylinositol 4-kinase type 2-alpha (Homo sapiens), Q9BTU6; purified PI4K2A, ADP-Glo luminescence, 1 h; stronger effect = lower value; 420,000 compounds, 0.13% hits; in the data active = activity change below about -50%; inconclusive = mostly about -30% to -49%;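 note: -100% = wells without enzyme as full effect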
Target sequence (Q9BTU6 whole entry, looked up): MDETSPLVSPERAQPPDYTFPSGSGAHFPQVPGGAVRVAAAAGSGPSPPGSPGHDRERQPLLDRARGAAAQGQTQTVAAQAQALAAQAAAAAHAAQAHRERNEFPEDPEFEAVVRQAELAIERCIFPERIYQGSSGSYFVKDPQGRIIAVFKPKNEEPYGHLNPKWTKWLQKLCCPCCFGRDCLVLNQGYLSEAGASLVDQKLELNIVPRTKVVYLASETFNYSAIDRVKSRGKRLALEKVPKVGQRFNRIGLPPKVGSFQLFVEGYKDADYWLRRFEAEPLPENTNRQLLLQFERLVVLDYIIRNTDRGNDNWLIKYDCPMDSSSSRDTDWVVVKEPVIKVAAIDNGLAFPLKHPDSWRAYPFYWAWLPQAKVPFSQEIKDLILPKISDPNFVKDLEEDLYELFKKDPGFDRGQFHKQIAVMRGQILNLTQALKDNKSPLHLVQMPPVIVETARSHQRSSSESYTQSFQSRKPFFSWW
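PI4K2A activity was measured by ADP-Glo luminescence: enzyme (4 ug/mL stock) and phosphatidylinositol (1.2 mM stock) in Tris pH 7.5/MgCl2/EGTA/Triton X-100 buffer were reacted with ATP (300 microM stock) for one hour at ambient temperature.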
* hit, by the source's call; ? = inconclusive; . = not tested or not shown. Hits are enriched below; roughly 0.97% of the tested compounds scored in any of these assays. Cut-off read from the data, not from the text of the source, unless noted: active = activity change below about -65%; inconclusive = mostly about -30% to -63%; inactive = weaker than that. Unless noted, % is set by controls: 0 for no effect and ±100 for the full control effect.

SMILES	CtBP-E1A blk	Eya2 inh	Six1-Eya2 blk	CCT chaperon mod	PI4K2A block
O=S(=O)(O)c1cc(O)c(N=Nc2ccc(O)cc2O)c2ccccc12	-94*	.	-83*	0	?
O=C(CSc1nnc2[nH]c(=O)cc(-c3ccccc3)n12)Nc1cc(C(F)(F)F)ccc1Cl	.	.	.	.	-2
CCOC(=O)C1CCN(c2ccc(-c3cccs3)nn2)CC1	0	9%	0	-1	-69*
NC(=S)N/N=C/c1ccc(/C=N/NC(N)=S)cc1	.	0%	3	0	-21
O=c1[nH]c(=O)n([C@H]2O[C@H](CO)[C@@H](O)[C@@H]2O)cc1/C=C\Br	.	.	.	.	0
CN=c1scc(-c2cccs2)n1/N=C/c1ccccc1O	-18	3%	-19	0	-20
CCN(CC)CCn1c2c(c(SCC(=O)Nc3ccccc3Cl)nc1=O)CCC2	-17	10%	0	-34*	1
CC1(C)O[C@@H]2[C@H](O1)[C@@H](CO)O[C@H]2n1cnc2c(N)ncnc21	5	6%	1	0	-52*
Cc1ccc(OCC(=O)N/N=C/c2cccc3cccnc23)cc1	-90*	-3%	-77*	-3	-6
COc1ccc(N(C)C(=O)Nc2ccc3nsnc3c2)cc1	0	10%	0	2	1
CCN1/C(=C/c2ccc3ccccc3[n+]2CC)C=Cc2ccccc21	?	-43%	-70*	-6	-16
O=C(Cc1ccc(S(=O)(=O)N2CCCC2)s1)N1CCN(c2ccccc2)CC1	-10	-2%	6	-93*	-2
Cc1ccc2nc(-c3ccc(SCC(=O)N4CCc5ccccc54)nc3)[nH]c2c1	16	2%	-7	-44*	-3
O=[N+]([O-])c1ccc(-c2ccc(C=Nc3cccc4ccccc34)o2)cc1	3	1%	?	-1	1
O=C(NCCc1ccccc1)C(=O)NCC(c1cccnc1)N1CCN(c2ccc(F)cc2)CC1 (configuration not stated)	.	.	.	.	-4
COc1cc(-c2nnn(CC(=O)NC3CCS(=O)(=O)C3)n2)ccc1OCc1ccccc1 (configuration not stated)	-6	-12%	-14	3	-60*
COCCCNC(=O)c1c(NC(=O)Cc2coc3c(C)c(C)ccc23)sc2c1CCCC2	.	.	.	.	2
CC(CC1c2ccccc2CCc2ccccc21)CN(C)C (configuration not stated)	.	.	.	.	0
COc1ccc(NC(=O)CSc2ccc3nnc(-c4cccnc4)n3n2)c(OC)c1	-68*	0%	?	0	-1
CCN1C(=O)N[C@@H](c2cccc(F)c2)C(C(=O)OC)=C1C	5	.	1	-40*	-1
Cc1nn(CC(=O)Nc2ccc3c(c2)OCCO3)c(C)c1[N+](=O)[O-]	6	-4%	5	-33*	2
COc1ccccc1-c1cc2nc(C)c(CCC(=O)NCc3cccc(Cl)c3)c(C)n2n1	.	.	.	.	2
Cc1cc(-c2n[nH]c(=S)n2/N=C/c2ccc(Cl)c([N+](=O)[O-])c2)n[nH]1	-3	-3%	-14	0	10
O=C(O)c1cc2c(ncc3c(=O)n(-c4ccccc4)[nH]c32)s1	-68*	.	-75*	-3	-2
COc1cccc(/C=N/NC(=O)CNC(=O)c2ccco2)c1O	?	15%	-84*	-3	-2
COc1ccc(/C=C/C(=O)Nc2ccc3nc(N4CCC(C)CC4)cc(C)c3c2)cc1OC	.	.	.	.	3
COc1ccc2ccccc2c1/C=N\NC(=O)c1cccnc1	0	.	10	0	-1
CN(C)CCOc1ccc(C(C)(C)c2ccccc2)cc1	?	8%	5	-2	-1
